# Experimental data reported in PubChem BioAssay (NCATS).
# Results filed as inconclusive are left out. Values without a mark were called inactive. Activity calls are given as the source filed them. Calls follow the shape of the dose curve; as a rule, active = well fitted inhibition curve with a large enough effect; inconclusive = small, poorly fitted or top-dose-only effect; inactive = flat fitted curve, though single readings scatter.
# Test system: KB-3-1
# Assay: Cytotoxic Profiling of Annotated Libraries Using Quantitative High-Throughput Screening (AID 1296008); also: nearly all actives have a fitted effect of over 60% in size
# Conditions: Five cell lines viability, CellTiter-Glo ATP luminescence, 48-72 h; max response: hits give low values
# Procedure, shortened: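 Cells exposed to compounds for 48 or 72 hr at 37 degrees Celsius. Viability read as ATP-coupled luminescence with CellTiter-Glo after 10 min at room temperature.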
# % is scaled to controls: 0 for no effect and ±100 for the full control effect; potency is read from the fitted curve at half-maximal effect.
Structure (SMILES),max response,Potency
CSCCC(N)C(=O)O (configuration not stated),3.08%,
N=C(N)c1ccc(/C=C/c2ccc(C(=N)N)cc2O)cc1,-19%,
CO,17.7%,
O=C(O)COc1ccc(CCNS(=O)(=O)c2ccccc2)s1,-3.19%,
C[S+](C)CCC(N)C(=O)O (configuration not stated),3.56%,
CC(C)c1ncc([N+](=O)[O-])n1C,-7.8%,
Cc1ncc(C[n+]2csc(CCOP(=O)(O)O)c2C)c(N)n1,-2.14%,
NC[C@@H]1CC[C@@H](N)[C@@H](O[C@H]2[C@H](O)[C@@H](O[C@H]3O[C@H](CO)[C@@H](O)[C@H](N)[C@H]3O)[C@H](N)C[C@@H]2N)O1,0.761%,
CC(=O)Oc1cccc(C(=O)O)c1OC(C)=O,-11.2%,
O=C(O)C1=C(CSc2nnnn2CS(=O)(=O)O)CS[C@@H]2[C@H](NC(=O)[C@H](O)c3ccccc3)C(=O)N12,3.59%,
O=S(=O)(O)CCCS(=O)(=O)O,0.835%,
N=C(N)n1cccn1,3.42%,
Nc1nc(/C(=C/CC(=O)O)C(=O)N[C@@H]2C(=O)N3C(C(=O)O)=CCS[C@H]23)cs1,-7.11%,
OC[C@H]1O[C@@H]2O[C@H]3[C@H](O)[C@@H](O)[C@@H](O[C@H]4[C@H](O)[C@@H](O)[C@@H](O[C@H]5[C@H](O)[C@@H](O)[C@@H](O[C@H]6[C@H](O)[C@@H](O)[C@@H](O[C@H]7[C@H](O)[C@@H](O)[C@@H](O[C@H]1[C@H](O)[C@H]2O)O[C@@H]7CO)O[C@@H]6CO)O[C@@H]5CO)O[C@@H]4CO)O[C@@H]3CO,3.87%,
NC(=O)OC[C@@H]1[C@H](NC(=O)/C(=N\OCC(=O)O)c2csc(N)n2)C(=O)N1S(=O)(=O)O,-1.39%,
C[C@H](CCC(=O)O)[C@H]1CC[C@H]2[C@@H]3[C@H](O)C[C@@H]4C[C@H](O)CC[C@]4(C)[C@H]3C[C@H](O)[C@]12C,1.07%,
CCC(Cc1c(I)cc(I)c(O)c1I)C(=O)O (configuration not stated),-4.91%,
CC(=O)Nc1c(I)c(C(=O)O)c(I)c(N(C)C(C)=O)c1I,3.77%,
NCC(O)CC(=O)O (configuration not stated),3.49%,

Structure (SMILES),max response,Potency
CNCC(O)c1ccc(OC(=O)C(C)(C)C)c(OC(=O)C(C)(C)C)c1 (configuration not stated),-7.58%,
C[C@@](Cc1ccc(O)c(O)c1)(NN)C(=O)O,2.59%,
CCN1\C(=C/C=C/C=C/c2sc3ccccc3[n+]2CC)Sc2ccccc21,,9.2 µM (active)
COc1ccc2c(c1)OC(C)(C)C(c1ccccc1)C2c1ccc(OCCN2CCCC2)cc1 (configuration not stated),-26.5%,
CCCOC(=O)c1ccccc1O,-1.94%,
CCCCC/C=C\CCC(=O)N[C@H]1[C@H](Oc2c3cc4cc2Oc2ccc(cc2Cl)[C@@H](O[C@@H]2O[C@H](CO)[C@@H](O)[C@H](O)[C@H]2NC(C)=O)[C@@H]2NC(=O)[C@H](NC(=O)[C@@H]4NC(=O)[C@H]4NC(=O)[C@@H](Cc5ccc(c(Cl)c5)O3)NC(=O)[C@H](N)c3ccc(O)c(c3)Oc3cc(O)cc4c3)c3ccc(O)c(c3)-c3c(O[C@H]4O[C@H](CO)[C@@H](O)[C@H](O)[C@@H]4O)cc(O)cc3[C@@H](C(=O)O)NC2=O)O[C@H](CO)[C@@H](O)[C@@H]1O,-12.7%,
NC[C@H]1O[C@H](O[C@H]2[C@H](O)[C@@H](O[C@H]3O[C@H](CO)[C@@H](O)[C@H](N)[C@H]3O)[C@H](N)C[C@@H]2N)[C@H](O)[C@@H](O)[C@@H]1O,14.5%,
CC1(C)C(\C=C/C=C\C=C/C=C2/N(CCCCS(=O)(=O)O)c3ccc4ccccc4c3C2(C)C)=[N+](CCCCS(=O)(=O)[O-])c2ccc3ccccc3c21,-6.53%,
COC(=O)C(CN)c1c[nH]c2ccc(OC)cc12 (configuration not stated),9.41%,
Cc1cccc(C)c1NC(=O)NC1=CCCN1C,-2.58%,
NC(=O)[C@H]1O[C@@H](O)[C@H](O)[C@@H](O)[C@@H]1O,4.29%,
CC(O)[C@H]1CC[C@H]2[C@@H]3CC[C@@H]4C[C@@H](O)CC[C@]4(C)[C@H]3CC[C@]12C (some centres not stated),-16.3%,
CC(CCc1ccc(O)cc1)NCC(O)c1ccc(O)cc1 (configuration not stated),9.04%,
O=[N+]([O-])O[C@@H]1CO[C@H]2[C@@H]1OC[C@@H]2O,-3.81%,
OCCCNc1ccccc1,2.06%,
CC[C@@H]1/C=C(\C)C[C@H](C)C[C@H](OC)[C@H]2O[C@@](O)(C(=O)C(=O)N3CCCC[C@H]3C(=O)O[C@H](/C(C)=C/[C@@H]3CC[C@@H](Cl)[C@H](OC)C3)[C@H](C)[C@@H](O)CC1=O)[C@H](C)C[C@@H]2OC,-9.83%,
CCCCCCCCCc1ccc(OCCOCCO)cc1,-16.4%,
CO[C@H]1C=CO[C@@]2(C)Oc3c(C)c(O)c4c(O)c(cc(O)c4c3C2=O)NC(=O)/C(C)=C\C=C/[C@H](C)[C@H](O)[C@@H](C)[C@@H](O)[C@@H](C)[C@H](OC(C)=O)[C@@H]1C,-3.21%,
